Results: PubChem BioAssay AID1159580 (chemical genetic matrix, 2015)
The whole screen tested about 5,500 compounds, of which about 2,000 (36%) were called active. Another 18% or so got no clear call; they are omitted. No stated cut-off is given here; in the data, active means normalized growth mostly below about 0.91 (no sharp cut-off); inconclusive means no clear call, values can overlap the other calls; inactive means mostly above about 0.92. This is one part of the list.

Assay: chemical genetic growth profiling, strain panel (AID 1159580);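 further: tested at 20 µM; growth read once vehicle control cultures reached saturation at 30 °C; 1 = growth at the plate median or of vehicle wells; lower values mean less growth of the strain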
Settings: growth OD

Measured: normalized growth

COc1cc2c(cc1OC)C(=O)OC2
inactive: S. cerevisiae deletion strains, locus YJR075W, strain HOC1, active compounds read low 1.01 | S. cerevisiae deletion strains, locus YKL009W, strain mrt4, active compounds read low 1.05 | S. cerevisiae deletion strains, locus YKL068W, active compounds read low 1 | S. cerevisiae deletion strains, locus YKL085W, strain MDH1 (second series), active compounds read low 1.01 | S. cerevisiae deletion strains, locus YKL085W, strain MDH1, active compounds read low 1.01 | S. cerevisiae deletion strains, locus YKL160W, strain elf1, active compounds read low 0.994 | S. cerevisiae deletion strains, locus YKL190W, strain CNB1, active compounds read low 1 | S. cerevisiae deletion strains, locus YKR001C, strain vps1, active compounds read low 1.01 | S. cerevisiae deletion strains, locus YKR026C, strain gcn3, active compounds read low 0.992 | S. cerevisiae deletion strains, locus YKR091W, strain srl3, active compounds read low 0.996 | S. cerevisiae deletion strains, locus YLL001W, strain dnm1, active compounds read low 0.996 | S. cerevisiae deletion strains, locus YLL026W, active compounds read low 0.991 | S. cerevisiae deletion strains, locus YLL041C, strain sdh2, active compounds read low 1 | S. cerevisiae deletion strains, locus YLR027C, strain aat2, active compounds read low 1 | S. cerevisiae deletion strains, locus YLR039C, strain RIC1, active compounds read low 1.02 | S. cerevisiae deletion strains, locus YLR058C, strain SHM2, active compounds read low 1.01 | S. cerevisiae deletion strains, locus YLR102C, strain apc9, active compounds read low 1 | S. cerevisiae deletion strains, locus YLR113W, strain HOG1, active compounds read low 0.971 | S. cerevisiae deletion strains, locus YLR221C, strain rsa3, active compounds read low 1.01 | S. cerevisiae deletion strains, locus YLR258W, strain gsy2, active compounds read low 0.992 | S. cerevisiae deletion strains, locus YLR262C, strain YPT6 (second series), active compounds read low 1.02 | S. cerevisiae deletion strains, locus YLR262C, strain YPT6, active compounds read low 1.02 | S. cerevisiae deletion strains, locus YLR268W, strain sec22, active compounds read low 0.979 | S. cerevisiae deletion strains, locus YLR320W, strain mms22, active compounds read low 0.995 | S. cerevisiae deletion strains, locus YLR330W, strain CHS5, active compounds read low 1.01 | S. cerevisiae deletion strains, locus YLR342W, strain FKS1 (second series), active compounds read low 1.07 | S. cerevisiae deletion strains, locus YLR342W, strain FKS1, active compounds read low 0.999 | S. cerevisiae deletion strains, locus YLR357W, strain rsc2, active compounds read low 0.96 | S. cerevisiae deletion strains, locus YLR370C, strain arc18, active compounds read low 0.997 | S. cerevisiae deletion strains, locus YLR371W, strain rom2, active compounds read low 1.01 | S. cerevisiae deletion strains, locus YLR384C, strain iki3, active compounds read low 0.988 | S. cerevisiae deletion strains, locus YLR418C, strain cdc73, active compounds read low 0.925 | S. cerevisiae deletion strains, locus YML016C, strain PPZ1, active compounds read low 1 | S. cerevisiae deletion strains, locus YML032C, strain rad52, active compounds read low 1.01 | S. cerevisiae deletion strains, locus YML120C, strain ndi1, active compounds read low 1.01 | S. cerevisiae deletion strains, locus YML124C, strain tub3, active compounds read low 0.994 | S. cerevisiae deletion strains, locus YMR058W, strain fet3, active compounds read low 0.999 | S. cerevisiae deletion strains, locus YMR078C, strain ctf18, active compounds read low 1 | S. cerevisiae deletion strains, locus YMR125W, strain sto1, active compounds read low 0.984 | S. cerevisiae deletion strains, locus YMR129W, active compounds read low 0.992 | S. cerevisiae deletion strains, locus YMR205C, strain PFK2, active compounds read low 1.01 | S. cerevisiae deletion strains, locus YMR223W, strain ubp8, active compounds read low 1.02 | S. cerevisiae deletion strains, locus YMR231W, strain pep5, active compounds read low 0.99 | S. cerevisiae deletion strains, locus YMR263W, strain SAP30, active compounds read low 0.994 | S. cerevisiae deletion strains, locus YMR307W, strain GAS1, active compounds read low 1.09 | S. cerevisiae deletion strains, locus YNL067W, strain RPL9B, active compounds read low 0.997 | S. cerevisiae deletion strains, locus YNL071W, strain lat1, active compounds read low 0.995 | S. cerevisiae deletion strains, locus YNL128W, strain TEP1, active compounds read low 0.99 | S. cerevisiae deletion strains, locus YNL153C, strain GIM3, active compounds read low 0.978 | S. cerevisiae deletion strains, locus YNL183C, strain NPR1, active compounds read low 0.987 | S. cerevisiae deletion strains, locus YNL209W, strain ssb2, active compounds read low 0.979 | S. cerevisiae deletion strains, locus YNL233W, strain BNI4, active compounds read low 0.992 | S. cerevisiae deletion strains, locus YNL248C, strain rpa49, active compounds read low 0.978 | S. cerevisiae deletion strains, locus YNL250W, strain rad50, active compounds read low 0.995 | S. cerevisiae deletion strains, locus YNL271C, strain bni1, active compounds read low 1 | S. cerevisiae deletion strains, locus YNL298W, strain CLA4, active compounds read low 1.02 | S. cerevisiae deletion strains, locus YNL307C, strain MCK1, active compounds read low 1.02 | S. cerevisiae deletion strains, locus YNL322C, strain KRE1 (second series), active compounds read low 0.996 | S. cerevisiae deletion strains, locus YNL322C, strain KRE1, active compounds read low 1.01 | S. cerevisiae deletion strains, locus YNR049C, strain mso1, active compounds read low 1 | S. cerevisiae deletion strains, locus YNR052C, strain pop2, active compounds read low 1.01 | S. cerevisiae deletion strains, locus YOL006C, strain TOP1, active compounds read low 0.996 | S. cerevisiae deletion strains, locus YOL012C, strain htz1 0.744 | S. cerevisiae deletion strains, locus YOL147C, strain pex11, active compounds read low 1 | S. cerevisiae deletion strains, locus YOR001W, strain rrp6, active compounds read low 0.993 | S. cerevisiae deletion strains, locus YOR061W, strain CKA2, active compounds read low 1 | S. cerevisiae deletion strains, locus YOR069W, strain VPS5, active compounds read low 1.01 | S. cerevisiae deletion strains, locus YOR070C, strain gyp1, active compounds read low 0.984 | S. cerevisiae deletion strains, locus YOR080W, strain dia2, active compounds read low 1.01 | S. cerevisiae deletion strains, locus YOR083W, strain WHI5, active compounds read low 0.996 | S. cerevisiae deletion strains, locus YOR106W, strain vam3, active compounds read low 0.99 | S. cerevisiae deletion strains, locus YOR136W, strain idh2, active compounds read low 1 | S. cerevisiae deletion strains, locus YOR144C, strain elg1, active compounds read low 1 | S. cerevisiae deletion strains, locus YOR184W, strain ser1, active compounds read low 1.04 | S. cerevisiae deletion strains, locus YOR231W, strain MKK1, active compounds read low 0.991 | S. cerevisiae deletion strains, locus YOR265W, strain rbl2, active compounds read low 1.01 | S. cerevisiae deletion strains, locus YOR270C, strain vph1, active compounds read low 0.971 | S. cerevisiae deletion strains, locus YOR290C, strain snf2, active compounds read low 1.01 | S. cerevisiae deletion strains, locus YOR316C, strain cot1, active compounds read low 1.01 | S. cerevisiae deletion strains, locus YPL051W, strain arl3, active compounds read low 0.994 | S. cerevisiae deletion strains, locus YPL055C, strain LGE1, active compounds read low 0.973 | S. cerevisiae deletion strains, locus YPL078C, strain atp4, active compounds read low 1.01 | S. cerevisiae deletion strains, locus YPL106C, strain sse1, active compounds read low 0.901 | S. cerevisiae deletion strains, locus YPL240C, strain hsp82, active compounds read low 0.988 | S. cerevisiae deletion strains, locus YPL241C, strain CIN2, active compounds read low 1 | S. cerevisiae deletion strains, locus YPL256C, strain CLN2, active compounds read low 1 | S. cerevisiae deletion strains, locus YPR119W, strain clb2, active compounds read low 0.995 | S. cerevisiae deletion strains, locus YPR141C, strain kar3, active compounds read low 1 | S. cerevisiae deletion strains, locus YPR163C, strain tif3, active compounds read low 0.989 | S. cerevisiae deletion strains, locus YPR167C, strain met16, active compounds read low 1 | S. cerevisiae deletion strains, strain wtn01, active compounds read low 1 | S. cerevisiae strains, strain wild type, active compounds read low 1.01
